This passage reports inhibition results from PubChem BioAssay.

Usually inhibition stands for the change of the read-out against control, counted positive when it falls.

Molecules are shown by their SMILES. Values without a mark were called inactive. Activity calls are given as the source filed them. Cut-off read from the data, not from the text of the source, unless noted: active = inhibition above about 28%; inactive = the rest.

A short description of experiment [1]: StAR promoter reporter inhibitors, counter-screen for LRH-1 inverse agonist project, cell-based, luminescence, high throughput (AID 651611). As to conditions: StAR promoter luciferase reporter counterscreen, at 3.6 µM, active compounds read high.
Experiment [2] deals with Nuclear receptor subfamily 5 group A member 2 (Homo sapiens) (UniProt O00482). Put plainly: NR5A2 activity suppression in reporter cells – cell-based, luminescence, confirmation (AID 651613; in the data active = inhibition above about 42%;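 note: HEK293T cells co-transfected with LRH-1 and StAR promoter luciferase reporter; 0% = vehicle wells and 100% = parental cells lacking receptor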). To be noted: cell-based LRH-1 luciferase reporter, inverse agonism; at 3.6 µM; active compounds read high. A general note: Reporter assays use an easily measured gene product as a stand-in for the process of interest.

The target in experiment [3] is Steroidogenic factor 1 (Homo sapiens) (UniProt Q13285). Put plainly: inverse agonism at SF1 nuclear receptor – cell-based, luminescence, high throughput, counter-screen for LRH-1 inverse agonist project (AID 651614; in the data active = inhibition above about 44%;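 note: cells cotransfected with StAR promoter reporter and SF1 expression vector; 0% = vehicle on cells with receptor and 100% = vehicle on cells lacking receptor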). As to conditions: cell-based SF1 luciferase reporter, at 3.6 µM, active compounds read high. A general note: A counterscreen serves to expose hits that act by an unwanted route or on another target.

Experiment [4] in a line: compounds suppressing VP16-driven luciferase signal – cell-based, luminescence, high throughput, counter-screen for LRH-1 inverse agonist project (AID 651615; in the data active = inhibition above about 33%). To be noted: Gal4-VP16 luciferase reporter cells, at 3.6 µM, active compounds read high.

Nuclear receptor subfamily 5 group A member 2 (Homo sapiens), sequence (O00482 whole entry, looked up): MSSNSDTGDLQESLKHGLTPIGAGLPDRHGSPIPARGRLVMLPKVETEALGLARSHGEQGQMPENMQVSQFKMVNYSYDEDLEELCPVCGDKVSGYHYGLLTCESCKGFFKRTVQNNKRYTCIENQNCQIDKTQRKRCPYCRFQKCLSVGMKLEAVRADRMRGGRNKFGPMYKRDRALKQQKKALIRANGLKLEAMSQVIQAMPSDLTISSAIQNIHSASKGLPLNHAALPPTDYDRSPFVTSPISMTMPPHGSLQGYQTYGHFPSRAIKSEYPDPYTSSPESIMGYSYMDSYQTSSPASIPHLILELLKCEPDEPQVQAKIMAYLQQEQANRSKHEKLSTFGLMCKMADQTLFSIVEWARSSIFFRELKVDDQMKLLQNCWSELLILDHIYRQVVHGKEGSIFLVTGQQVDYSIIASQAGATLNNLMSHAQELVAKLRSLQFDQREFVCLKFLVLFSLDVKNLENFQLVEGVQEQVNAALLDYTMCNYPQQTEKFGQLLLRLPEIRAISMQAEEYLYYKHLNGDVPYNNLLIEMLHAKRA
Steroidogenic factor 1 (Homo sapiens), sequence (Q13285 whole entry, looked up): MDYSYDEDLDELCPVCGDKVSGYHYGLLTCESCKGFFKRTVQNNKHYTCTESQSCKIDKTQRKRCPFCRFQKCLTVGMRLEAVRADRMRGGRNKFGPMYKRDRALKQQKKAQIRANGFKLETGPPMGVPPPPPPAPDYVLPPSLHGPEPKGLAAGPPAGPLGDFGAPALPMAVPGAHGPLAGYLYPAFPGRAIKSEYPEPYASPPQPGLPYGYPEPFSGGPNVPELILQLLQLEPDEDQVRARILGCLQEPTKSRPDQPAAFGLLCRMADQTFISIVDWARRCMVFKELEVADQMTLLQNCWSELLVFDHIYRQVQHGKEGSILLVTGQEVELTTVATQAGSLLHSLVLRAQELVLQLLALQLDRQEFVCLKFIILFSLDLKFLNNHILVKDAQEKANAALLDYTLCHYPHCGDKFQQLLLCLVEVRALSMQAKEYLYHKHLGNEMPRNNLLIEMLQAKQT

As to `CC1CCCC(C)N1C(=O)COC(=O)Cc1ccc(Cl)cc1` (stereo unspecified), the inhibition in experiment [1] was -5.45%; in experiment [2], 51.2% (active); in experiment [3] it was 41.8%; in experiment [4], 0.05%.
For `O=C1CCN(CCCN2CCC(=O)N(Cc3ccccc3)C2=S)C(=S)N1Cc1ccccc1`, the inhibition is -8.81% in experiment [1], 27.2% in experiment [2], 28.5% in experiment [3] and -0.72% in experiment [4].
In the case of `Cc1ccccc1C(=O)N1CCN(c2ccc(NC(=O)c3ccc([N+](=O)[O-])o3)cc2)CC1`, the inhibition was 25.2% in experiment [1], 64.4% (active) in experiment [2], 69.1% (active) in experiment [3] and 2.37% in experiment [4].
As to `CCCc1cc(=O)oc2c(C)c(OCC(=O)NCCCn3ccnc3)ccc12`, the inhibition in experiment [1] is -1.87%; in experiment [2], 47.8% (active); in experiment [3] it was 35.9%; in experiment [4] it was -19.5%.
Regarding `COc1ccc(NC(=O)Cn2nnc(C(=O)Nc3ccccc3C)c2N)cc1`, the inhibition in experiment [1] was 5.36%; in experiment [2], 41.4% (active); in experiment [3], 37.6%; in experiment [4], 9.36%.
The like results for `CC(=O)c1ccc(NC(=O)C(C)O/N=C(\N)c2ccccc2)cc1` (stereo unspecified) were, in that order, 10.5%, 51.7% (active), 41.8% and -7.19%.
Take `CCOc1ccc(NC(=O)COC(=O)c2ccc3c(c2)OCCO3)cc1`: the inhibition in experiment [1] is 14%; in experiment [2] it was 57.6% (active); in experiment [3], 51.9% (active); in experiment [4], -12.9%.
For the molecule `CN(CCc1ccccc1)C(=O)c1ccc(NC(=O)Cc2ccc(NC(=O)C3CCCN(C(=O)CCc4ccccc4)C3)cc2)cc1` (stereo unspecified), the inhibition in experiment [1] was 30.9% (active); in experiment [2], 62.4% (active); in experiment [3] it was 64.5% (active); in experiment [4], 59.8% (active).
The like results for `CS(=O)(=O)c1ccc2nc(NC(=O)C3CC(=O)N(c4ccccc4)C3)sc2c1` (stereo unspecified) were, in that order, 29.6% (active), 60.4% (active), 55.9% (active) and 11.3%.
Consider `NC(=S)Nc1ccc(Oc2ccc(NC(N)=S)cc2)cc1`, for which the inhibition was 5.35% in experiment [1], 31.2% in experiment [2], 40% in experiment [3] and -6.09% in experiment [4].
With `COc1cccc(C(=O)N/N=C2/SCC(=O)N2CCc2ccc(OC)c(OC)c2)c1`, the inhibition was 10.8% in experiment [1], 31.3% in experiment [2], 36.8% in experiment [3] and -5.38% in experiment [4].
The like results for `CC(=O)Nc1cc(-c2cccc(N)c2)cn2c(-c3ccc(C(C)=O)cc3)cnc12` were, in that order, 19.6%, 33.4%, 36.5% and -13.4%.
Take `COc1cccc(C(NC(C)=O)c2ccc3cccnc3c2O)c1` (stereo unspecified): the inhibition in experiment [1] was 74.9% (active); in experiment [2], 89.8% (active); in experiment [3], 76.5% (active); in experiment [4], 76.3% (active).
With `Cc1ccc(NC(=O)CSc2nnc(CNC(=O)c3ccco3)n2C)c(C)c1`, the inhibition in experiment [1] was 6.66%; in experiment [2], 58.5% (active); in experiment [3] it was 51.4% (active); in experiment [4] it was -7.24%.
As to `Cc1cc(C)c2nc(-c3cccnc3)cc(C(=O)NC(C)c3cnn(C)c3C)c2c1` (stereo unspecified), the inhibition in experiment [1] was 10.3%; in experiment [2], 57.6% (active); in experiment [3], 50.9% (active); in experiment [4] it was -13.5%.
Regarding `CCC(NC(=O)c1cc(COc2cc(C)c(Cl)c(C)c2)on1)c1ccncc1` (stereo unspecified), the inhibition in experiment [1] is 0.99%; in experiment [2] it was 52.5% (active); in experiment [3], 50.9% (active); in experiment [4], 8.52%.
The like results for `COc1cc(CCNc2ccc3nnc(-c4ccccc4)n3n2)cc(OC)c1OC` were, in that order, 50.7% (active), 37.5%, 28.6% and -65.1%.
In the case of `O=C(c1ccc(=O)n(Cc2ccccc2)n1)N1CCN(C/C=C/c2ccccc2)CC1`, the inhibition is 2.26% in experiment [1], 52.9% (active) in experiment [2], 28% in experiment [3] and 5.07% in experiment [4].
For the molecule `CCc1ccccc1NC(=O)CSc1nnc([C@@H]2CCCN2C(=O)OC(C)(C)C)o1`, the inhibition in experiment [1] was 16.4%; in experiment [2] it was 50.5% (active); in experiment [3] it was 59% (active); in experiment [4], -8.78%.
For the molecule `CCCc1nc(SCC(=O)c2ccc(F)cc2)c2ccccc2n1`, the inhibition in experiment [1] is 5.26%; in experiment [2], 46.9% (active); in experiment [3], 55.7% (active); in experiment [4], -0.25%.
`COC(=O)C1(C)Nc2ccccc2C(=O)N1c1ccccc1C` (stereo unspecified): the inhibition in experiment [1] was 2.27%; in experiment [2] it was 16%; in experiment [3], 0.53%; in experiment [4] it was 7.07%.
Consider `Cc1cccnc1NC(=O)c1ccc([N+](=O)[O-])o1`, for which the inhibition in experiment [1] was 12.3%; in experiment [2], 52.7% (active); in experiment [3] it was 57.8% (active); in experiment [4] it was 1.88%.
Turning to `CC(=O)Nc1ccc(NC(=O)CSc2nnc(NC(=O)C3CC3)s2)cc1`, the inhibition in experiment [1] is 1.23%; in experiment [2] it was 49.6% (active); in experiment [3], 48.2% (active); in experiment [4] it was -1.05%.
On the same counts, the results for `CCN(Cc1ccccc1)c1ccc(/C=N/NS(=O)(=O)c2ccc(C)c([N+](=O)[O-])c2)cc1` are 10.9%, 40.7%, 61.3% (active) and 9.15%.
